# Columns and labels:
# Test in all cases: SPOT peptide array binding signal intensity (averaged, normalized) (arbitrary units (background-subtracted, floor 0; scale differs between SH3 domains)); higher = stronger binding of the SH3 domain to the peptide
# [1] = biological target: CaNbp2
# Outline: (§1)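 E. coli BL21(DE3) was used to express GST-fused SH3 domains from four yeast species, which were then purified on glutathione Sepharose. These were incubated at 10 μg/ml in TBS-based blocking buffer overnight at 4°C on cellulose membranes carrying synthetic 15-mer peptides, in which cysteines were replaced by serines. Binding signal is the replicate average of normalized, background-subtracted spot intensity, in arbitrary units that differ between domains.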
# [2] = biological target: CaRvs167
# Outline: as §1
# [3] = biological target: CaRvs167-3
# Outline: as §1
# [4] = biological target: CaSho1
# Outline: as §1
# [5] = biological target: CaSla1-D1-D2
# Outline: as §1
# [6] = biological target: CaSla1-D3
# Outline: as §1
# [7] = biological target: ScAbp1
# Outline: as §1
# [8] = biological target: ScBbc1
# Outline: as §1
# [9] = biological target: ScBem1-D1
# Outline: as §1
# [10] = biological target: ScBzz1-D1
# Outline: as §1
# [11] = biological target: ScBzz1-D2
# Outline: as §1
# [12] = biological target: ScCyk3
# Outline: as §1
# [13] = biological target: ScFus1
# Outline: as §1
# [14] = biological target: ScHof1
# Outline: as §1
# [15] = biological target: ScHse1
# Outline: as §1
# [16] = biological target: ScLsb1
# Outline: as §1
# [17] = biological target: ScLsb2
# Outline: as §1
# [18] = biological target: ScLsb3
# Outline: as §1
# [19] = biological target: ScLsb4
# Outline: as §1
# [20] = biological target: ScMyo3
# Outline: as §1
# [21] = biological target: ScMyo5
# Outline: as §1
# [22] = biological target: ScNbp2
# Outline: as §1
# [23] = biological target: ScPex13
# Outline: as §1
# [24] = biological target: ScRvs167
# Outline: as §1
# [25] = biological target: ScSho1
# Outline: as §1
# [26] = biological target: ScSla1-D1-D2
# Outline: as §1
# [27] = biological target: ScSla1-D3
# Outline: as §1
# [28] = biological target: SpAbp1-D1
# Outline: as §1
# [29] = biological target: SpBbc1
# Outline: as §1
# [30] = biological target: SpBzz1-D1
# Outline: as §1
# [31] = biological target: SpBzz1-D2
# Outline: as §1
# [32] = biological target: SpCyk3
# Outline: as §1
# [33] = biological target: SpHof1
# Outline: as §1
# [34] = biological target: SpHof1-2
# Outline: as §1
# [35] = biological target: SpHof1-3
# Outline: as §1
# [36] = biological target: SpHse1
# Outline: as §1
# [37] = biological target: SpLsb1
# Outline: as §1
# [38] = biological target: SpLsb4
# Outline: as §1
# [39] = biological target: SpMyo1
# Outline: as §1
# [40] = biological target: SpNbp2
# Outline: as §1
# [41] = biological target: SpPex13
# Outline: as §1
# [42] = biological target: SpRvs167
# Outline: as §1
# [43] = biological target: SpSla1-D1-D2
# Outline: as §1
# [44] = biological target: SpSla1-D3
# Outline: as §1
# [45] = biological target: AgAbp1
# Outline: as §1
# [46] = biological target: AgBbc1
# Outline: as §1
# [47] = biological target: AgBem1-D1
# Outline: as §1
# [48] = biological target: AgBzz1-D1
# Outline: as §1
# [49] = biological target: AgBzz1-D2
# Outline: as §1
# [50] = biological target: AgCyk3
# Outline: as §1
# [51] = biological target: AgFus1
# Outline: as §1
# [52] = biological target: AgHof1
# Outline: as §1
# [53] = biological target: AgHse1
# Outline: as §1
# [54] = biological target: AgLsb1
# Outline: as §1
# [55] = biological target: AgLsb4
# Outline: as §1
# [56] = biological target: AgMyo5
# Outline: as §1
# [57] = biological target: AgNbp2
# Outline: as §1
# [58] = biological target: AgRvs167
# Outline: as §1
# [59] = biological target: AgSho1
# Outline: as §1
# [60] = biological target: AgSla1-D1-D2
# Outline: as §1
# [61] = biological target: AgSla1-D3
# Outline: as §1
# [62] = biological target: CaAbp1-D1
# Outline: as §1
# [63] = biological target: CaAbp1-D2
# Outline: as §1
# [64] = biological target: CaBbc1
# Outline: as §1
# [65] = biological target: CaBem1-D1
# Outline: as §1
# [66] = biological target: CaBzz1-D1
# Outline: as §1
# [67] = biological target: CaBzz1-D2
# Outline: as §1
# [68] = biological target: CaCyk3
# Outline: as §1
# [69] = biological target: CaFus1
# Outline: as §1
# [70] = biological target: CaHof1
# Outline: as §1
# [71] = biological target: CaHse1
# Outline: as §1
# [72] = biological target: CaLsb1
# Outline: as §1
# [73] = biological target: CaLsb4
# Outline: as §1
# [74] = biological target: CaMyo5
# Outline: as §1
binder,measurement,setting,value
NFFRKKLGIPRKLKR,SPOT peptide array binding signal intensity,[1],189
same,SPOT peptide array binding signal intensity,[2],8.83
same,SPOT peptide array binding signal intensity,[3],47
same,SPOT peptide array binding signal intensity,[4],447
same,SPOT peptide array binding signal intensity,[5],11
same,SPOT peptide array binding signal intensity,[6],2.5
same,SPOT peptide array binding signal intensity,[7],146
same,SPOT peptide array binding signal intensity,[8],4.5
same,SPOT peptide array binding signal intensity,[9],14
same,SPOT peptide array binding signal intensity,[10],9
same,SPOT peptide array binding signal intensity,[11],13.5
same,SPOT peptide array binding signal intensity,[12],53
same,SPOT peptide array binding signal intensity,[13],314
same,SPOT peptide array binding signal intensity,[14],1.25
same,SPOT peptide array binding signal intensity,[15],1910
same,SPOT peptide array binding signal intensity,[16],13.5
same,SPOT peptide array binding signal intensity,[17],8
same,SPOT peptide array binding signal intensity,[18],103
same,SPOT peptide array binding signal intensity,[19],3
same,SPOT peptide array binding signal intensity,[20],≤ 0
same,SPOT peptide array binding signal intensity,[21],0.5
same,SPOT peptide array binding signal intensity,[22],68
same,SPOT peptide array binding signal intensity,[23],0.5
same,SPOT peptide array binding signal intensity,[24],2.33
same,SPOT peptide array binding signal intensity,[25],473
same,SPOT peptide array binding signal intensity,[26],38.5
same,SPOT peptide array binding signal intensity,[27],6.25
same,SPOT peptide array binding signal intensity,[28],462
same,SPOT peptide array binding signal intensity,[29],3
same,SPOT peptide array binding signal intensity,[30],50
same,SPOT peptide array binding signal intensity,[31],≤ 0
same,SPOT peptide array binding signal intensity,[32],≤ 0
same,SPOT peptide array binding signal intensity,[33],87
same,SPOT peptide array binding signal intensity,[34],1.25
same,SPOT peptide array binding signal intensity,[35],998
same,SPOT peptide array binding signal intensity,[36],1560
same,SPOT peptide array binding signal intensity,[37],25.5
same,SPOT peptide array binding signal intensity,[38],19
same,SPOT peptide array binding signal intensity,[39],0.5
same,SPOT peptide array binding signal intensity,[40],63.5
same,SPOT peptide array binding signal intensity,[41],5
same,SPOT peptide array binding signal intensity,[42],3.67
same,SPOT peptide array binding signal intensity,[43],≤ 0
same,SPOT peptide array binding signal intensity,[44],17.5
NGRRRPKFRVQLSGN,SPOT peptide array binding signal intensity,[45],206
same,SPOT peptide array binding signal intensity,[46],71
same,SPOT peptide array binding signal intensity,[47],339
same,SPOT peptide array binding signal intensity,[48],84
same,SPOT peptide array binding signal intensity,[49],46
same,SPOT peptide array binding signal intensity,[50],5
same,SPOT peptide array binding signal intensity,[51],1440
same,SPOT peptide array binding signal intensity,[52],47.8
same,SPOT peptide array binding signal intensity,[53],1600
same,SPOT peptide array binding signal intensity,[54],16.5
same,SPOT peptide array binding signal intensity,[55],379
same,SPOT peptide array binding signal intensity,[56],1.5
same,SPOT peptide array binding signal intensity,[57],430
same,SPOT peptide array binding signal intensity,[58],9
same,SPOT peptide array binding signal intensity,[59],269
same,SPOT peptide array binding signal intensity,[60],462
same,SPOT peptide array binding signal intensity,[61],13
same,SPOT peptide array binding signal intensity,[62],596
same,SPOT peptide array binding signal intensity,[63],855
same,SPOT peptide array binding signal intensity,[64],134
same,SPOT peptide array binding signal intensity,[65],74.5
same,SPOT peptide array binding signal intensity,[66],185
same,SPOT peptide array binding signal intensity,[67],114
same,SPOT peptide array binding signal intensity,[68],33
same,SPOT peptide array binding signal intensity,[69],3650
same,SPOT peptide array binding signal intensity,[70],0.75
same,SPOT peptide array binding signal intensity,[71],202
same,SPOT peptide array binding signal intensity,[72],4
same,SPOT peptide array binding signal intensity,[73],238
same,SPOT peptide array binding signal intensity,[74],4
same,SPOT peptide array binding signal intensity,[1],762
same,SPOT peptide array binding signal intensity,[2],80.3
same,SPOT peptide array binding signal intensity,[3],232
same,SPOT peptide array binding signal intensity,[4],1190
same,SPOT peptide array binding signal intensity,[5],295
same,SPOT peptide array binding signal intensity,[6],84
same,SPOT peptide array binding signal intensity,[7],130
same,SPOT peptide array binding signal intensity,[8],28.8
same,SPOT peptide array binding signal intensity,[9],166
same,SPOT peptide array binding signal intensity,[10],41
same,SPOT peptide array binding signal intensity,[11],104
same,SPOT peptide array binding signal intensity,[12],131
same,SPOT peptide array binding signal intensity,[13],2430
same,SPOT peptide array binding signal intensity,[14],6.5
same,SPOT peptide array binding signal intensity,[15],3000
same,SPOT peptide array binding signal intensity,[16],6
same,SPOT peptide array binding signal intensity,[17],14
same,SPOT peptide array binding signal intensity,[18],719
same,SPOT peptide array binding signal intensity,[19],42.5
same,SPOT peptide array binding signal intensity,[20],1.5
same,SPOT peptide array binding signal intensity,[21],4.75
same,SPOT peptide array binding signal intensity,[22],489
same,SPOT peptide array binding signal intensity,[23],4
same,SPOT peptide array binding signal intensity,[24],52.7
same,SPOT peptide array binding signal intensity,[25],2060
same,SPOT peptide array binding signal intensity,[26],693
same,SPOT peptide array binding signal intensity,[27],6.5
same,SPOT peptide array binding signal intensity,[28],561
same,SPOT peptide array binding signal intensity,[29],13
same,SPOT peptide array binding signal intensity,[30],162
same,SPOT peptide array binding signal intensity,[31],0.75
same,SPOT peptide array binding signal intensity,[32],4
same,SPOT peptide array binding signal intensity,[33],269
same,SPOT peptide array binding signal intensity,[34],12.5
same,SPOT peptide array binding signal intensity,[35],788
same,SPOT peptide array binding signal intensity,[36],1140
same,SPOT peptide array binding signal intensity,[37],10.5
same,SPOT peptide array binding signal intensity,[38],294
same,SPOT peptide array binding signal intensity,[39],18.8
same,SPOT peptide array binding signal intensity,[40],1300
same,SPOT peptide array binding signal intensity,[41],62.5
same,SPOT peptide array binding signal intensity,[42],14.2
same,SPOT peptide array binding signal intensity,[43],≤ 0
same,SPOT peptide array binding signal intensity,[44],43
